In PubChem BioAssay (EPA / NIEHS):
Several values for one entry are separate records, joined by “and”; a condition that tells them apart may be missing. Equal values may be shown once. Some structures have more than one record in an assay (separate samples or runs), and their calls can disagree. Activity calls are given as the source filed them. Rule for the calls: active = hit-call score of the fitted dose curve at least 0.9, where 1 is the maximum; inactive = score below 0.9.

Read-out: Monokine induced gamma interferon (MIG), CXCL9 (gene 4283)
Test: BSK_3C_MIG: BioMAP Diversity Plus: 3C Assay for Monokine induced gamma interferon (MIG) Biomarker Activity (AID 2283021);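 for AC50: MIG protein level measured by immunoassay in the treated endothelial cultures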
Conditions: primary human endothelial cells (HUVEC); actives raise or lower the signal
Protocol: BSK_3C is a cell-based, multiplexed-readout assay that uses umbilical vein endothelium, a human vascular primary cell, with measurements taken at 24 hours after chemical dosing in a 96-well plate.BSK_3C_MIG is an assay component measured in the BSK_3C assay. It measures MIG antibody related to regulation of gene expression using ELISA technology.Data from the assay component BSK_3C_MIG was analyzed into 1 assay endpoint. This assay endpoint, BSK_3C_MIG, was analyzed with bidirectional fitting relative to DMSO as the negative control and baseline of activity. Using a type of binding reporter, gain or loss-of-signal activity can be used to understand changes in the signaling as they relate to the gene CXCL9. Furthermore, this assay endpoint can be referred to as a primary readout, because this assay has produced multiple assay endpoints where this one serves a signaling function. To generalize the intended target to other relatable targets, this assay endpoint is annotated to the cytokine intended target family, where the subfamily is chemotactic factor.
The levels of cell surface (or secreted, indicated by the prefix "s") biomarker endpoints were measured by ELISA. Overt cytotoxicity to cells in confluent adherent cultures (all systems other than the BT system) was assessed by measuring total protein levels using sulforhodamine B (SRB) staining in parallel cultures at the time of biomarker measurements, indicated as SRB endpoints. For proliferation assays for adherent cell types, individual cell types are cultured at sub-confluence and relative cell numbers quantified by SRB staining at time points optimized for each system (48 h: 3C and CASM3C systems; 72 h: BT and HDF3CGF systems; 96 h: SAg system). SRB was performed by staining cells with 0.1% SRB after fixation with 10% TCA and reading wells at 560 nm.Viability and proliferation of PBMC (T cells) was quantified by Alamar Blue reduction for the SAg and BT systems. For PBMC viability (referred to as PBMC Cytotoxicity within the assay endpoint names), cells were plated (75,000/well in a 96-well plate) and then chemical samples added for 1 h before addition of activators, SEB and TSST-1 (20 ng/mL final concentration each). Cells were incubated for 90 h. Then, Alamar Blue (20 uL/well) (Invitrogen, Cat DAL1100) was added for 6 h, and the plates were read with a fluorescence microplate reader at 546/580 nm (excitation/emission). For PBMC proliferation, cells were plated and activated as above but incubated for only 16 h prior to addition of Alamar Blue. Plates were read after 6 h.

SMILES	outcome	AC50
CCC(=O)OCC=Cc1ccccc1	inactive	
c1ccc(OCCOc2ccccc2)cc1	inactive	
CCCCN(CCO)CCO	inactive	
COc1ccccc1NC(=O)CC(C)=O	inactive	
C=C(C)C(N)=O	inactive	
C=CC(=O)OCC(CO)(COC(=O)C=C)COC(=O)C=C		0.602 µM (active)
CCCO[Si](OCCC)(OCCC)OCCC	inactive	
NC(=O)c1c(Cl)cccc1Cl	inactive	
CCOC(=O)CCCCCCCCC(=O)OCC	inactive	
CC=CC(=O)C1=C(C)C=CCC1(C)C	inactive	
c1ccc(Sc2ccccc2)cc1	inactive	
CC(C)(C)c1cccc(O)c1	inactive	
CC(=O)OC(C)(C)C1CC=C(C)CC1 (stereo not given)	inactive	
OCCN1CCOCC1	inactive	
CC1(C)[C@H](C=C(Cl)Cl)[C@H]1C(=O)OCc1cccc(Oc2ccccc2)c1	inactive	
CCCCCCCC1CCCC1=O (stereo not given)	inactive	
O=C(c1ccc(OCCN2CCCCC2)cc1)c1c(-c2ccc(O)cc2)sc2cc(O)ccc12		36.1 µM (active)
CC(C)Cc1ccc(C(C)C(=O)O)cc1 (stereo not given)	inactive	
CCCCCCCCCC(=O)OCC	inactive	
C[C@]12CC[C@@H]3c4ccc(O)cc4CC[C@H]3[C@@H]1CC[C@@H]2O	inactive	

SMILES	outcome	AC50
C=C(C)C(=O)OCCC(F)(F)C(F)(F)C(F)(F)C(F)(F)C(F)(F)C(F)(F)C(F)(F)C(F)(F)F	inactive	
CC(C)(CO)CO	inactive	
O=C1OC2(c3ccc(O)cc3Oc3cc(O)ccc32)c2ccccc21	inactive	
COC(=O)c1ccc(C(=O)OC)cc1	inactive	
O=S1(=O)CC(Cl)(Cl)C(Cl)(Cl)C1		1.34 µM (active)
O=C(O)C(F)(F)OC(F)(F)C(F)(F)OC(F)(F)C(F)(F)C(F)(F)C(F)(F)F	inactive	
O=C(O)C(F)(F)C(F)(F)C(F)(F)C(F)(F)C(F)(F)C(F)(F)C(F)(F)C(F)F	inactive	
CC(C)CCCC(C)(C)O	inactive	
OCC(F)(OC(F)(F)C(F)(OC(F)(F)C(F)(F)C(F)(F)F)C(F)(F)F)C(F)(F)F (stereo not given)	inactive	3.71 µM (active)
C=C(F)C(=O)OC(C(F)(F)F)C(F)(F)F	inactive	
CC(=O)OCC=C(C)CCC=C(C)CCC=C(C)C	inactive	
Nc1ccc(N)c([N+](=O)[O-])c1	inactive	
CC(=O)c1ccc(C)cc1	inactive	
CC1=CC(C)C(C=O)C(C)C1 (stereo not given) (tested in a mixture with another compound)	inactive	
CCOC(=O)C=Cc1ccccc1	inactive	
CCn1cc(C(=O)O)c(=O)c2ccc(C)nc21	inactive	
CC/C(=C(\c1ccccc1)c1ccc(OCCN(C)C)cc1)c1ccccc1		10.4 µM (active) and 9.73 µM (active)
C#C[C@]1(O)CC[C@H]2[C@@H]3CCc4cc(O)ccc4[C@H]3CC[C@@]21C	inactive	
CCCCCCCCCCCCS	inactive	
